Measured values taken from PubChem BioAssay.
The source made the active and inactive calls. Unless noted, the rule behind the calls is not given here.

Legend:
[1] = compound effects on lung adenocarcinoma cell viability – A549, calcein-AM fluorescence, 48 h, basal, profiling panel (AID 1162); conditions: higher = more signal; note: test concentration not given here
[2] = compound effects on differentiated 3T3-L1 adipocyte viability – cell-based, 3T3-L1 adipocytes, calcein-AM fluorescence, 48 h, basal, profiling panel (AID 1163); conditions: 3T3-L1 adipocytes viability, higher = more signal; note: test concentration not given here
[3] = compound effects on hepatocellular carcinoma cell viability – HepG2, calcein-AM fluorescence, 48 h, basal, profiling panel (AID 1164); conditions: higher = more signal; note: test concentration not given here
[4] = compound effects on multiple myeloma cell viability – MM1S, calcein-AM fluorescence, 48 h, basal, profiling panel (AID 1165); conditions: higher = more signal; note: test concentration not given here
[5] = calcein-AM signal in unstimulated myeloma cells – cell-based, calcein-AM fluorescence, 48 h, PK04 Diversity Set, profiling panel (AID 1166); conditions: RPMI8226 myeloma viability, higher = more signal;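 note: cells grown under basal conditions without added stimulus; test concentration not given here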
[6] = JC-1 mitochondrial signal, unstimulated HepG2 cells – cell-based, JC-1 fluorescence, 24 h, 100 nL compound, profiling panel (AID 1167); conditions: HepG2 mitochondrial potential, higher = more signal; note: test concentration not given here
[7] = JC-1 mitochondrial signal, unstimulated adipocytes – cell-based, JC-1 fluorescence, 3T3-L1 adipocytes, 24 h, 100 nL compound, profiling panel (AID 1168); conditions: JC-1 mitochondrial fluorescence, higher = more signal, called active from +8 up or from −8 down; note: test concentration not given here
[8] = JC-1 mitochondrial signal, unstimulated myeloma cells – cell-based, JC-1 fluorescence, RPMI8226, 24 h, 100 nL compound, profiling panel (AID 1169); conditions: JC-1 mitochondrial potential fluorescence, higher = more signal; note: test concentration not given here
[9] = JC-1 mitochondrial signal, unstimulated MM1S myeloma – cell-based, JC-1 fluorescence, 24 h, 100 nL compound, profiling panel (AID 1170); conditions: MM1S mitochondrial potential, higher = more signal; note: test concentration not given here
[10] = resazurin metabolic signal in A549 cells – cell-based, resazurin fluorescence, 24 h, PK04 Diversity Set, profiling panel (AID 1171); conditions: A549 viability, higher = more signal, called active from +8 up or from −8 down; note: test concentration not given here
[11] = resazurin metabolic signal in HepG2 cells – cell-based, resazurin fluorescence, 24 h, PK04 Diversity Set, profiling panel (AID 1172); conditions: HepG2 viability, higher = more signal; note: test concentration not given here
[12] = budding yeast growth changes without added modifier – OD600, strain BY4716, 24 h, basal condition, primary screen (AID 1173); conditions: S. cerevisiae BY4716 growth, OD600, 24 h; higher = more signal, called active from +8 up or from −8 down
[13] = viability profiling in MM1S myeloma cells – cell-based, resazurin fluorescence, basal, 24 h, PK04 Diversity Set, profiling panel (AID 1174); conditions: higher = more signal, called active from +8 up or from −8 down; note: test concentration not given here
[14] = molecular target: Dihydroorotate dehydrogenase (quinone), mitochondrial (Plasmodium falciparum (isolate 3D7)) (UniProt Q08210); assay: inhibition of P. falciparum DHODH – biochemical, C-terminal His tag, absorbance 600 nm, primary screen (AID 1175); conditions: PfDHODH enzyme, DCIP absorbance 600 nm; higher = more signal, called active from +8 up or from −8 down;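 note: recombinant parasite enzyme with a five histidine tag at its C terminus; test concentration not given here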
Sequence of Dihydroorotate dehydrogenase (quinone), mitochondrial (Plasmodium falciparum (isolate 3D7)) (Q08210 whole entry, looked up): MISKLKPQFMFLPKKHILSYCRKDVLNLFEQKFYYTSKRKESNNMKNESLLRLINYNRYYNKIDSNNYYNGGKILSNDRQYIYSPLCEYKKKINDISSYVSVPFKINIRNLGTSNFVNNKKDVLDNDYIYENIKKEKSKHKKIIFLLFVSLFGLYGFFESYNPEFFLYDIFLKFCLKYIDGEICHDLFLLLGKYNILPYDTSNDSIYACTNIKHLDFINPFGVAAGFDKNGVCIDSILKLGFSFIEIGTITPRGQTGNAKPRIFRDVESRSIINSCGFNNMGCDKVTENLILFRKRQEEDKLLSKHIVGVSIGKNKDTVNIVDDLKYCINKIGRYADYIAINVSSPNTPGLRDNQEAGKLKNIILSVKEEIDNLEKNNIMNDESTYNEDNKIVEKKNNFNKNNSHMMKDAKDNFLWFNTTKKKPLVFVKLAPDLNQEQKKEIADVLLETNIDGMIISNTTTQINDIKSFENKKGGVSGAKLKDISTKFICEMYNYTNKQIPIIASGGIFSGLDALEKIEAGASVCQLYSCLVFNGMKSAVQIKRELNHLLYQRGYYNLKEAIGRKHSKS

[15] = inhibition of PAO1 biofilm formation – strain PAO1, LB-PBS medium, absorbance 600 nm, primary screen (AID 1176); note: test concentration not given here; conditions: P. aeruginosa PAO1 growth/biofilm, A600, 12 h; higher = more signal
[16] = growth modulation of vineyard yeast isolate – strain RM11-1a, OD600, basal, 24 h, primary screen (AID 1177);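 note: cultures grown under basal conditions with no added stressor; test concentration not given here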; conditions: S. cerevisiae RM11-1a growth, OD600, 24 h; higher = more signal, called active from +8 up or from −8 down
[17] = growth of efflux-deficient E. coli DRC39 – strain DRC39, OD650, 24 h, E. coli filamentation inducers, primary screen (AID 1178);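 note: growth measured as culture turbidity by optical density at 650 nm; test concentration not given here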; conditions: E. coli DRC39 acrAB, higher = more signal, called active from +8 up or from −8 down
[18] = growth of efflux-deficient E. coli DRC39 – strain DRC39, OD650, 48 h, E. coli filamentation inducers, primary screen (AID 1179);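 note: screen aims at cell division blockers that make cells filament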; conditions: E. coli DRC39 delta-acrAB growth, higher = more signal, called active from +8 up or from −8 down
[19] = viability profiling in RPMI8226 myeloma cells – cell-based, resazurin fluorescence, basal, 24 h, PK04 Diversity Set, profiling panel (AID 1180); conditions: higher = more signal;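 note: RPMI8826 multiple myeloma cell line at 5000 cells per well; test concentration not given here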
[20] = molecular target: E3 ubiquitin-protein ligase XIAP (Homo sapiens) (UniProt P98170); assay: small molecules binding XIAP protein – biophysical, small-molecule microarray, fluorescence 635 nm, primary screen (AID 1181); conditions: higher = more signal;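 note: score merges 667 nm emission and signal to noise over triplicate slides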
Sequence of E3 ubiquitin-protein ligase XIAP (Homo sapiens) (P98170 whole entry, looked up): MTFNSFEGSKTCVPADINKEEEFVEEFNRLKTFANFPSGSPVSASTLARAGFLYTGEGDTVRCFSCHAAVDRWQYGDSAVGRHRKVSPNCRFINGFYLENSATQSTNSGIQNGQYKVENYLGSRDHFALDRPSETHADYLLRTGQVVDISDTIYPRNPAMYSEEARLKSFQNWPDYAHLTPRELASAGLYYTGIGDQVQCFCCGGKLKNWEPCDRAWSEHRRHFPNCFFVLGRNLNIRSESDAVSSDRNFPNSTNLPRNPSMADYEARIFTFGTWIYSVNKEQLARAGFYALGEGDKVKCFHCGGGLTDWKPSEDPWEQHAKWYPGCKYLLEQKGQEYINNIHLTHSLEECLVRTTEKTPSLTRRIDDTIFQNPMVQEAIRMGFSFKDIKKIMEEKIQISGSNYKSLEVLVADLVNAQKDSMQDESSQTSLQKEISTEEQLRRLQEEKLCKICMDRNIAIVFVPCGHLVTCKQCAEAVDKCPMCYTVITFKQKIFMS

Cc1ccc(S[C@]2(C(=O)NCc3ccccc3)CC(=O)N(Cc3ccccc3Cl)[C@@H]2c2ccc(CO)cc2I)cc1
z-score [1]: 0.34 | z-score [2]: 1.13 | z-score [3]: -0.0653 | z-score [4]: -1.73 | z-score [5]: -1.65 | z-score [6]: -0.44 | z-score [7]: 0.376 (inactive) | z-score [8]: -0.0557 | z-score [9]: -2.15 | z-score [10]: 1.6 (inactive) | z-score [11]: 1.21 | z-score [12]: -3.45 (inactive) | z-score [13]: -3.03 (inactive) | composite z-score [14]: -1.82 (inactive) | z-score [15]: 0.531 (inactive) | z-score [16]: -1.07 (inactive) | z-score [17]: 0.321 (inactive) | z-score [18]: 0.439 (inactive) | z-score [19]: -2.02 | composite z-score [20]: -0.136

COC(=O)[C@@]1(Cc2ccc(F)cc2)[C@H]2c3cc(C(=O)N4CCCC4)n(Cc4cccc5ccccc45)c3C[C@H]2CN1C(=O)c1ccccc1
z-score [1]: -0.805 | z-score [2]: 0.42 | z-score [3]: 0.0082 | z-score [4]: -1.03 | z-score [5]: -1.07 | z-score [6]: 3.8 | z-score [7]: -1.48 (inactive) | z-score [8]: 0.127 | z-score [9]: -0.779 | z-score [10]: 0.785 (inactive) | z-score [11]: -0.296 | z-score [12]: 1.28 (inactive) | z-score [13]: -1.53 (inactive) | composite z-score [14]: -0.422 (inactive) | z-score [15]: 0.784 (inactive) | z-score [16]: 0.0161 (inactive) | z-score [17]: -1.11 (inactive) | z-score [18]: -0.974 (inactive) | z-score [19]: -1.25 | composite z-score [20]: 0.487

C=CC[C@@H](OC(=O)Nc1ccc(OC)cc1)c1ccc(O)c2ccccc12
z-score [1]: -0.28 | z-score [2]: 0.316 | z-score [3]: -2 | z-score [4]: -2.96 | z-score [5]: -4.3 | z-score [6]: -3.28 | z-score [7]: -1.55 (inactive) | z-score [8]: -0.992 | z-score [9]: -2.18 | z-score [10]: -0.67 (inactive) | z-score [11]: -1.07 | z-score [12]: -16.6 (active) | z-score [13]: -6.13 (inactive) | composite z-score [14]: -7.4 (inactive) | z-score [15]: 1.73 (inactive) | z-score [16]: -20.3 (active) | z-score [17]: 0.305 (inactive) | z-score [18]: -0.473 (inactive) | z-score [19]: -4.48 | composite z-score [20]: 0.0413

C=CC[C@]1(C(=O)N2CCOCC2)N=C(c2ccc(OCCCO)cc2)O[C@H]1c1ccccc1
z-score [1]: -0.211 | z-score [2]: 0.117 | z-score [3]: -0.539 | z-score [4]: -1.11 | z-score [5]: -2.07 | z-score [6]: -0.0158 | z-score [7]: -0.0689 (inactive) | z-score [8]: -0.326 | z-score [9]: -0.577 | z-score [10]: 1.39 (inactive) | z-score [11]: 0.318 | z-score [12]: -1.4 (inactive) | z-score [13]: -0.0524 (inactive) | composite z-score [14]: 0.373 (inactive) | z-score [15]: 1.17 (inactive) | z-score [16]: -0.594 (inactive) | z-score [17]: 0.14 (inactive) | z-score [18]: 0.122 (inactive) | z-score [19]: 0.335 | composite z-score [20]: -0.031

C=CCC(OC(C)=O)[C@@H]1[C@@H](N(Cc2ccc(-c3ccccc3)cc2)C(=O)Cc2ccc(F)cc2)c2cc(OCCCO)ccc2N1C(=O)c1ccc2ccccc2n1 (stereo not given in full)
z-score [1]: 1.07 | z-score [2]: 0.203 | z-score [3]: 1.14 | z-score [4]: -2.11 | z-score [5]: 0.246 | z-score [6]: 2.97 | z-score [7]: 0.25 (inactive) | z-score [8]: -0.359 | z-score [9]: 1.7 | z-score [10]: 1.37 (inactive) | z-score [11]: 1.29 | z-score [12]: -0.186 (inactive) | z-score [13]: 1.08 (inactive) | composite z-score [14]: -0.203 (inactive) | z-score [15]: -0.619 (inactive) | z-score [16]: -0.452 (inactive) | z-score [17]: 0.918 (inactive) | z-score [18]: 0.761 (inactive) | z-score [19]: 0.893 | composite z-score [20]: 0.103

[N-]=[N+]=NCc1ccccc1[C@@H]1OC(c2ccc(OCCCO)cc2)=N[C@]1(Cc1ccccc1)C(=O)N1CCCCC1
z-score [1]: 0.251 | z-score [2]: 0.445 | z-score [3]: 0.525 | z-score [4]: -0.604 | z-score [5]: -3.3 | z-score [6]: -0.227 | z-score [7]: 0.467 (inactive) | z-score [8]: -1.23 | z-score [9]: -0.354 | z-score [10]: 0.583 (inactive) | z-score [11]: -0.596 | z-score [12]: -1.11 (inactive) | z-score [13]: -1.3 (inactive) | composite z-score [14]: 0.678 (inactive) | z-score [15]: -0.621 (inactive) | z-score [16]: 1.48 (inactive) | z-score [17]: 0.775 (inactive) | z-score [18]: 0.345 (inactive) | z-score [19]: -0.94 | composite z-score [20]: -0.257

CO[C@H]1O[C@H](CO)[C@@H](OC(=O)Nc2ccc3c(c2)OCO3)[C@H](OC(=O)Nc2ccccc2)[C@H]1OC(=O)Nc1ccccc1
z-score [1]: -2.08 | z-score [2]: 1.11 | z-score [3]: -2.7 | z-score [4]: -1.67 | z-score [5]: -2.56 | z-score [6]: -0.812 | z-score [7]: 1.42 (inactive) | z-score [8]: -0.442 | z-score [9]: -1.37 | z-score [10]: -3.25 (inactive) | z-score [11]: -1.78 | z-score [12]: 1.38 (inactive) | z-score [13]: -3.14 (inactive) | composite z-score [14]: 1.15 (inactive) | z-score [15]: -0.329 (inactive) | z-score [16]: 2.93 (inactive) | z-score [17]: 0.402 (inactive) | z-score [18]: -0.728 (inactive) | z-score [19]: -2.41 | composite z-score [20]: 0.137

O=C1O[C@@H](c2ccccc2)[C@@H](c2ccccc2)N2[C@@H](c3ccc(O)cc3)[C@]3(C(=O)Nc4ccc(C#CC5=CCCCC5)cc43)[C@@H](C(=O)O)[C@H]12
z-score [1]: 1.09 | z-score [2]: 0.369 | z-score [3]: 1.2 | z-score [4]: -0.294 | z-score [5]: -0.412 | z-score [6]: -0.956 | z-score [7]: 0.619 (inactive) | z-score [8]: -0.177 | z-score [9]: 1.04 | z-score [10]: 1.86 (inactive) | z-score [11]: 1.46 | z-score [12]: -4.6 (inactive) | z-score [13]: 1.23 (inactive) | composite z-score [14]: -2.56 (inactive) | z-score [15]: 2.85 (inactive) | z-score [16]: -2.61 (inactive) | z-score [17]: 0.661 (inactive) | z-score [18]: 1.32 (inactive) | z-score [19]: 1.02 | composite z-score [20]: 0.332

O=C1OCCC=C[C@H]2OC34C=CCN(Cc5ccccc5)C(=O)[C@H]3N(CCCO)C(=O)[C@@H]4C12 (stereo not given in full)
z-score [1]: 0.577 | z-score [2]: 1.66 | z-score [3]: -1.04 | z-score [4]: 0.0832 | z-score [5]: -0.0189 | z-score [6]: 0.161 | z-score [7]: -0.282 (inactive) | z-score [8]: 0.798 | z-score [9]: -0.559 | z-score [10]: 0.233 (inactive) | z-score [11]: 0.35 | z-score [12]: -0.625 (inactive) | z-score [13]: 1.33 (inactive) | composite z-score [14]: -1.01 (inactive) | z-score [15]: 0.152 (inactive) | z-score [16]: -0.0921 (inactive) | z-score [17]: -0.638 (inactive) | z-score [18]: 0.129 (inactive) | z-score [19]: 0.165 | composite z-score [20]: -0.0116
